Test results: PubChem BioAssay (Tox21)
Records with an inconclusive call do not appear. Entries that show only a call come without a potency. Active and inactive are the calls of the source. The call rests on the fitted dose curve.

Biological target: Beta-2 adrenergic receptor (Homo sapiens) (UniProt P07550)
Test: Adrenergic beta2 receptor (ADRB2) small molecule agonists, cell-based qHTS assay (AID 1963593);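 further: CHO cells stably overexpressing human ADRB2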
How it was run: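 CHO cells stably over-expressing ADRB2 were plated overnight at 37C, then dosed with compounds plus a stimulation mix containing 100uM IBMX and 25uM Ro-20-1724 for 0.5hr at room temperature. cAMP was measured by HTRF competition, 1hr.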

Beta-2 adrenergic receptor (Homo sapiens), sequence (P07550 whole entry, looked up): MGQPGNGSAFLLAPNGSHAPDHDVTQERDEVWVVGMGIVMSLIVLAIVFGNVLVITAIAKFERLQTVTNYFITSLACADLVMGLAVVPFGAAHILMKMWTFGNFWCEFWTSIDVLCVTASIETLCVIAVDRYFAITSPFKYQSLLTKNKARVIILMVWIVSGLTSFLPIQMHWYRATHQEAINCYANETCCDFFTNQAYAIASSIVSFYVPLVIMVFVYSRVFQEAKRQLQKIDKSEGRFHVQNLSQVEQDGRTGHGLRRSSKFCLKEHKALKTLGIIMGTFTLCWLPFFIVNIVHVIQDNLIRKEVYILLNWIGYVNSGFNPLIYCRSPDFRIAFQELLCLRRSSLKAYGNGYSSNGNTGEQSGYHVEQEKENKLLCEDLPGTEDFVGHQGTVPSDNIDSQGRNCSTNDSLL

SMILES | Potency
COc1ccc2c3c1O[C@H]1[C@@H](O)C=C[C@H]4[C@@H](C2)N(C)CC[C@@]341 | inactive
c1ccc(OP(Oc2ccccc2)Oc2ccccc2)cc1 | inactive
CCOP(=O)(OCC)OP(=O)(OCC)OCC | inactive
CC(C)NC(C)C | inactive
O=c1[nH]c2ccccc2c(=O)o1 | inactive
CC(O)CCO (stereo not given) | inactive
COCCC#N | inactive
O=[N+]([O-])c1ccc([As](=O)(O)O)cc1 | inactive
C=CCN(CC=C)C(=O)C(Cl)Cl | inactive
COc1nc(NC(C)C)nc(NC(C)C)n1 | inactive
CN(C)C(=O)Nc1cccc(C(F)(F)F)c1 | inactive
c1ccc(C2CO2)cc1 (stereo not given) | inactive
Nc1cnn(-c2ccccc2)c(=O)c1Cl | inactive
Nc1cc(Cl)cc(C(=O)O)c1Cl | inactive
CCCC[N+]1(C)CCCC1 (tested in a mixture with another compound) | inactive
NCCc1ccc(O)cc1 | inactive
Clc1cnc(Oc2ccc(Oc3ncc(Cl)cc3Cl)cc2)c(Cl)c1 | inactive
CC(C)(C)C(=O)CCl | inactive
CNC(=O)Oc1ccccc1C1OCCO1 | inactive
CN(C)C(=O)Nc1ccc(Cl)cc1 | inactive
CC1(C)C(=O)NC(=O)NC1=O | inactive
ClCC1CO1 (stereo not given) | inactive

SMILES | Potency
N#CCc1ccccc1 | inactive
CCN(CC)C1CCCCC1 | inactive
O=C(NCO)NCO | inactive
CC(C)=CCN1CC[C@@]2(C)c3cc(O)ccc3C[C@@H]1[C@@H]2C | inactive
COc1ccc2c3c1O[C@H]1[C@H](O)CC[C@H]4[C@@H](C2)N(C)CC[C@@]341 | inactive
COc1c(C(C)(C)C)cc([N+](=O)[O-])c(C)c1[N+](=O)[O-] | inactive
BrCCBr | inactive
CCCCOCCOC(C)=O | inactive
Cl/C=C/Cl | inactive
CCCOC(=O)c1ccccc1C(=O)OCCC | inactive
CC(C)NC(=O)N1CC(=O)N(c2cc(Cl)cc(Cl)c2)C1=O | inactive
C=CC1CC=CCC1 (stereo not given) | inactive
Cc1cccc([N+](=O)[O-])c1 | inactive
NNC(=S)NN | inactive
CCOP(=O)(OCC)OCC | inactive
COc1cc(N)c(Cl)cc1C(=O)NC1CN2CCC1CC2 (stereo not given) | inactive
C1CCC(NC2CCCCC2)CC1 | inactive
CN1CC[C@]23c4c5ccc(O)c4O[C@H]2[C@@H](O)CC[C@H]3[C@H]1C5 | inactive
COC(=O)c1sccc1S(=O)(=O)NC(=O)Nc1nc(C)nc(OC)n1 | inactive
N#Cc1cc([N+](=O)[O-])ccc1N | inactive
CCCSC(=O)Cl | inactive
Cc1cccc(N)c1N | inactive

SMILES | Potency
O=C(O)COc1ccc(Cl)cc1Cl | inactive
Cn1c(N)nc2c3cccnc3ccc21 | inactive
CC[N+](=O)[O-] | inactive
N#CC1(N=NC2(C#N)CCCCC2)CCCCC1 | inactive
Nc1ccccc1C(=O)O | inactive
Brc1ccc(Oc2cc(Br)c(Br)cc2Br)c(Br)c1 | inactive
CN(N=O)C(N)=O | inactive
CN(C)CCO | inactive
Cc1ccc(-c2nc3ccc(C)cn3c2CC(=O)N(C)C)cc1 | inactive
C[C@]12CCC(=O)C=C1CC[C@@H]1[C@@H]2CC[C@]2(C)C(=O)CC[C@@H]12 | inactive
CCN(CC)c1ccccc1 | inactive
C=C(C)[C@@H]1CC=C(C=O)CC1 | inactive
C=C(C)C(=O)OCC(CC)CCCC (stereo not given) | inactive
COc1ccc(N)cc1 | inactive
c1ccc2c(c1)sc1ccccc12 | inactive
N#Cc1cc(Br)c(O)c(Br)c1 | inactive
COc1ccc(C(CN(C)C)C2(O)CCCCC2)cc1 (stereo not given) | inactive
CCN(N=O)C(N)=O | inactive
C=CCc1ccc2c(c1)OCO2 | inactive
CCC(=O)c1ccccc1 | inactive
N#CCNCC#N | inactive
